Experimental data taken from PubChem BioAssay (EPA / NIEHS).
Calls of active or inactive are those of the source. How the source made its calls: active means hit-call score of the fitted dose curve at least 0.9, where 1 is the maximum; inactive means score below 0.9.

Key:
[1] = ATG_GLI_CIS: Attagene CIS-FACTORIAL HepG2 Assay for human Zinc Finger Protein GLI1 (AID 2282945); details: HepG2, Attagene cis-factorial reporter mRNA, GLI element; actives raise or lower the signal
Outline: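 Bidirectional curve fits relative to DMSO, using reporter mRNA levels from RT-PCR plus capillary electrophoresis. Cells were HepG2 transiently carrying cis-regulated reporter constructs, harvested 24 h after dosing.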

[2] = ATG_ISRE_CIS: Attagene CIS-FACTORIAL HepG2 Assay for human Interferon Regulatory Factor 1 (IRF1) binding to an Interferon-Stimulated Response Element (ISRE) (AID 2282948); details: HepG2 ISRE cis-reporter (Attagene), mRNA transcription readout; actives raise or lower the signal
Outline: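 Signal reflects induction or loss of ISRE-linked reporter mRNA in transiently transfected HepG2 cells after a 24 h treatment, detected by fluorescent RT-PCR fragments on capillary electrophoresis and normalised to DMSO.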

[3] = ATG_M_32_CIS: Attagene CIS-FACTORIAL HepG2 Assay for M32 Transcription Factor (Internal Marker) (AID 2282949); details: HepG2 Attagene cis-factorial M32 reporter, mRNA; actives raise or lower the signal;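 further: background control marker of the multiplexed CIS panel rather than a real target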
Outline: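 Using DMSO as baseline, bidirectional curve fits were applied to reporter mRNA signals. These came from transiently transfected HepG2 cells exposed for 24 h, with RNA analysed by RT-PCR, FAM primer extension, HpaI digestion and CE.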

[4] = ATG_M_06_CIS: Attagene CIS-FACTORIAL HepG2 Assay for M06 Transcription Factor (Internal Marker) (AID 2282950); details: HepG2 Attagene CIS-FACTORIAL M06 internal marker reporter; actives raise or lower the signal
Outline: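 Cells (HepG2, transiently carrying cis-driven reporter units) receive chemical for 24 h before RNA isolation. Reporter cDNA is PCR-amplified, FAM-labelled by primer extension, HpaI-digested and sized on a capillary analyser.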

[5] = target: Hypoxia-inducible factor 1-alpha (Homo sapiens) (UniProt Q16665); assay: ATG_HIF1a_CIS: Attagene CIS-FACTORIAL HepG2 Assay for human Hypoxia Inducible Factor 1 (HIF1A) (AID 2282951); details: HepG2 Attagene cis-factorial HIF1a reporter transcription; actives raise or lower the signal
Outline: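 Measures endogenous transcription-factor activity through cis-regulated reporter mRNA in HepG2. Cells dosed 24 h; transcripts quantified by RT-PCR with 6-FAM-labelled products separated by capillary electrophoresis; DMSO serves as negative control.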

[6] = target: Hepatocyte nuclear factor 6 (Homo sapiens) (UniProt Q9UBC0); assay: ATG_HNF6_CIS: Attagene CIS-FACTORIAL HepG2 Assay for human Hepatocyte Nuclear Factor 6 (HNF6) (AID 2282952); details: HepG2 Attagene cis-factorial HNF6 reporter transcription; actives raise or lower the signal
Outline: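 Using cis-element reporters in HepG2 liver cells, the assay tracks endogenous factor-driven transcription 24 h post-dosing. Signal comes from 6-FAM-labelled, HpaI-digested RT-PCR fragments, with gain or loss scored against DMSO.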

[7] = target: Heat shock factor protein 1 (Homo sapiens) (UniProt Q00613); assay: ATG_HSE_CIS: Attagene CIS-FACTORIAL HepG2 Assay for human Heat Shock Transcription Factor 1 (HSE) (AID 2282953); details: HepG2 HSE cis-reporter, Attagene RNA transcription; actives raise or lower the signal
Outline: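 Liver-derived HepG2 cells carry transiently introduced multiple reporter units governed by cis promoters. Reporter RNA measured 24 h post-dose through reverse transcription, PCR amplification, fluorescent labelling and capillary electrophoresis, normalised to DMSO.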

[8] = ATG_MRE_CIS: Attagene CIS-FACTORIAL HepG2 Assay for human Metal Responsive Element (MRE) (AID 2282954); details: HepG2 MRE cis-reporter transcription, Attagene multiplex; actives raise or lower the signal
Outline: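 Multiplexed cis-reporter assay in human HepG2 liver cells, 24 h incubation with test chemical. Reporter transcripts measured by RT-PCR and capillary electrophoresis; values from bidirectional curve fitting versus DMSO.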

[9] = ATG_PBREM_CIS: Attagene CIS-FACTORIAL HepG2 Assay for human Phenobarbital-responsive Enhancer Module (PBREM) (AID 2282955); details: HepG2 PBREM cis-reporter, Attagene multiplexed transcription; actives raise or lower the signal
Outline: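 Fluorescence of labelled reporter cDNA fragments, resolved by capillary electrophoresis, gives mRNA induction in transfected HepG2 cells treated for 24 h; DMSO serves as negative control and baseline.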

[10] = ATG_GRE_CIS: Attagene CIS-FACTORIAL HepG2 Assay for human Glucocorticoid Response Elements (GRE) (AID 2282947); details: HepG2 GRE cis-reporter, Attagene multiplex mRNA; actives raise or lower the signal
Outline: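 Multiplexed cis-reporter mRNA induction, HepG2, 24 h post-dose. RT-PCR, FAM-labelled, HpaI-digested amplicons by CE. Bidirectional fit vs DMSO.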

Measured: AC50

Chain of Hepatocyte nuclear factor 6 (Homo sapiens) (Q9UBC0 whole entry, looked up, the tested form may be a part): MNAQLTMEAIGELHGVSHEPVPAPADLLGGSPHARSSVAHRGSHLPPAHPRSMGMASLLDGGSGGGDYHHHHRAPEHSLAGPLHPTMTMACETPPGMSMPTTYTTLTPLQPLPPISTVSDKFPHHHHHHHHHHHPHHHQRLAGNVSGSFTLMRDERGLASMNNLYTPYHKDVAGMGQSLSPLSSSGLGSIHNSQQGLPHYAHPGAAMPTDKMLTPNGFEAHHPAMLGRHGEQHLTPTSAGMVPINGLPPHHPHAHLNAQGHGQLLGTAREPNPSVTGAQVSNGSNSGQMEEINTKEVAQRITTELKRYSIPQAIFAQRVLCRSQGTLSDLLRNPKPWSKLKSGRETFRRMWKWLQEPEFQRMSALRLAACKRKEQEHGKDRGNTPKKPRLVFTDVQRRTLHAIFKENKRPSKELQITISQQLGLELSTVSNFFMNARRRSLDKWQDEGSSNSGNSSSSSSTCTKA
Chain of Hypoxia-inducible factor 1-alpha (Homo sapiens) (Q16665 whole entry, looked up): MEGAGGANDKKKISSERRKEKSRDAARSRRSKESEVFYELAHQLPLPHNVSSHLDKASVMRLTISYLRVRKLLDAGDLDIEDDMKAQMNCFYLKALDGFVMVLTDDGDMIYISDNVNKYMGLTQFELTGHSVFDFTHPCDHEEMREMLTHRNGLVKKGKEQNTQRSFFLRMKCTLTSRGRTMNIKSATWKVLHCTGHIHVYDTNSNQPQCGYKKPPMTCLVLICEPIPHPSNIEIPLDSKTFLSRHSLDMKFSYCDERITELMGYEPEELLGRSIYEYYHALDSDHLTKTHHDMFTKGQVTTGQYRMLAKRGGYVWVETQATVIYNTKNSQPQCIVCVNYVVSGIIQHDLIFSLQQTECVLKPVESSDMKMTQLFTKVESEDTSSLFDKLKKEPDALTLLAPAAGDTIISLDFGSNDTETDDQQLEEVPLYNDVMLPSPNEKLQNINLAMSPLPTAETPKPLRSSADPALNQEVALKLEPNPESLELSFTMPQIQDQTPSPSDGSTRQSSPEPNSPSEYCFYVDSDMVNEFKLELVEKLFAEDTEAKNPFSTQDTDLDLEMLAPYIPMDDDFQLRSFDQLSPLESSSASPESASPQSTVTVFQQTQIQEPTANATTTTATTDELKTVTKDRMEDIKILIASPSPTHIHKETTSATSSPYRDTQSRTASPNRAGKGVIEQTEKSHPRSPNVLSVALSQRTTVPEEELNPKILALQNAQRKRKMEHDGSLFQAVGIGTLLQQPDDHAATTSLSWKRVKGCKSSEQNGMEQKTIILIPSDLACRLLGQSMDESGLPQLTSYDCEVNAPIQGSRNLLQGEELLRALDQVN
Chain of Heat shock factor protein 1 (Homo sapiens) (Q00613 whole entry, looked up): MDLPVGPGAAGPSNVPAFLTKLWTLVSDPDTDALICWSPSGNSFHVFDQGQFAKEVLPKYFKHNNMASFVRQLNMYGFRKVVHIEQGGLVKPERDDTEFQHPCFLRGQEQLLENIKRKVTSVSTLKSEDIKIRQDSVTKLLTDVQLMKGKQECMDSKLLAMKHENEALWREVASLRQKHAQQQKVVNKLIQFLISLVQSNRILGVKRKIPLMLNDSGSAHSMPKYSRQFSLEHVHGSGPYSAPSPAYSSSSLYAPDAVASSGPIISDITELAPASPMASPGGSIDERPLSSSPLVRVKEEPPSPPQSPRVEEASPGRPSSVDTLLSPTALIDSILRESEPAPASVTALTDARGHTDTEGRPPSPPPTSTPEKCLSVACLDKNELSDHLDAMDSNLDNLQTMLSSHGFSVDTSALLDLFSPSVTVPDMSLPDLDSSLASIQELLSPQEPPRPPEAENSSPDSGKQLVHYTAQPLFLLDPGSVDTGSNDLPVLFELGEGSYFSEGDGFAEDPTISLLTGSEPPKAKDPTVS

CN1CCCC1=O
not listed: [9] | [10]
inactive: all other assays above

CCCCC(CC)COC(=O)CC(C(=O)OCC(CC)CCCC)S(=O)(=O)O (centres undefined)
active: [5] 0.000743 µM
not listed: [10]
inactive: all other assays above

COc1cc(S(=O)(=O)O)c(C)cc1N=Nc1c(O)ccc2cc(S(=O)(=O)O)ccc12
active: [5] 5.78 µM
not listed: [6] | [8]
inactive: all other assays above

CCCCCCC(=O)OCC
not listed: [10]
inactive: all other assays above

Cc1nc(-c2ccc3c(c2)CCN(CCC2CCC(NC(=O)/C=C/c4ccc(F)cc4)CC2)CC3)no1 (centres undefined)
not listed: [6]
inactive: all other assays above

CCCCCC(=O)O
not listed: [8] | [9] | [10]
inactive: all other assays above

CCc1c(C(=O)NN2CCCCC2)nn(-c2ccc(Cl)cc2Cl)c1-c1ccc(Br)cc1
active: [2] 3.67 µM | [5] 0.387 µM | [8] 4.76 µM
not listed: [10]
inactive: all other assays above

NCCO
not listed: [9]
inactive: all other assays above

COc1cc(-c2nc(NC(=O)c3cc4cc(C)cc(C)c4n3CC(=O)O)sc2CCC2CCCCC2)c(OC)cc1Cl
active: [1] 100 µM | [2] 12.7 µM | [7] 65.7 µM | [8] 6.2 µM | [9] 4.42 µM
inactive: all other assays above

OC[C@@H](O)[C@@H](O)[C@H](O)[C@H](O)CO
not listed: [8] | [9] | [10]
inactive: all other assays above

COc1ccc2c(c1)c(CC(=O)O)c(C)n2C(=O)c1ccc(Cl)cc1
not listed: [10]
inactive: all other assays above

Cc1ccc(C)c(C)c1
not listed: [10]
inactive: all other assays above

CCCCCCCCCCCC(=O)OC
not listed: [10]
inactive: all other assays above

Cc1cccc(Nc2cc(Cl)nc(SCC(=O)O)n2)c1C
not listed: [5]
inactive: all other assays above

Cc1cc(NC(=O)C(=O)O)cc(C)c1Oc1ccc(O)c2c1CCC2
not listed: [10]
inactive: all other assays above

CNCc1cc(F)ccc1Oc1ccc(Cl)c(Cl)c1
not listed: [9]
inactive: all other assays above

COC(=O)c1ccc(O)cc1
not listed: [9] | [10]
inactive: all other assays above

CCCCCCCC=O
not listed: [9] | [10]
inactive: all other assays above

CC1(C)NC(=O)NC1=O
active: [5] 12 µM
not listed: [10]
inactive: all other assays above
